Compound activity (PubChem BioAssay)
Shown are actives, neighbours in structure and some others; about 21% of the full set was active somewhere.
Shiga inhibitor: inhibitors of Shiga toxin in Vero cells | Vero cells, Shiga toxin protein synthesis inhibition reporter | AID 2315 | 290,000 compounds, 9.2% hits | inhibition, % at 38.7 µM; in the data active = inhibition mostly above about 28%, no sharp cut-off; inactive = mostly below about 43%; note: 0% is about no effect
HCV inh: HCV inhibition. Huh7.5.1 HCVcc-Cre infection, luciferase reporter, 44 h. 340,000 compounds, 3.4% hits. Potency, µM (titrated, usually from 41.8 µM), inactives show at the highest dose activity change, negative = inhibition, usual class: inhibitors; note: potency is the fitted concentration of half-maximal effect; % is set by controls: 0 for no effect and ±100 for the full control effect
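Cells (1,000/well) were plated 4 h before compound, then infected with HCVcc-Cre virus (~0.5 moi). After 44 h further culture, infection was read as luciferase luminescence following a 15 min substrate incubation at room temperature.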
Pf growth 96h: inhibits malaria parasite growth, 96 h | P. falciparum luciferase reporter growth, 96 h | Potency, µM (doses to about 28.7 µM), without a hit: at the top dose activity change, negative = inhibition, actives largely listed as inhibitors | 320,000 compounds, 6.9% hits | AID 504834; note: potency is the fitted concentration of half-maximal effect; % is set by controls: 0 for no effect and ±100 for the full control effect
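Delayed-death screen, second-generation endpoint: infected erythrocytes, 2% hematocrit, 0.05% parasitemia final; 96 hours at 37 C, 5% CO2; luciferase detection reagent; luminescence decrease equals reduced growth.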
CHX counter-1: counter-screen for Shiga toxin inhibitors: cycloheximide protein synthesis inhibition. cell reporter, cycloheximide protein synthesis inhibition counterscreen. max response, %. 300,000 compounds, 12% hits. AID 2314; in the data active = max response mostly above about 13%, no sharp cut-off; inactive = mostly below about 14%; note: read at 38.3 µM for the half of the compounds with a filed dose; 0% is about no effect
Pf growth 48h: P. falciparum growth inhibition at 48 hours (one generation) | P. falciparum luciferase growth in erythrocytes, 48 h | Potency, µM (top dose mostly 28.7 µM), without a hit: at the highest dose activity change, negative = inhibition, most hits filed as inhibitors | 310,000 compounds, 5.9% hits; note: potency is the fitted concentration of half-maximal effect; % is set by controls: 0 for no effect and ±100 for the full control effect
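Luminescence readout; reporter = integrated firefly luciferase in P. falciparum. RBC culture at 2% hematocrit, 0.1% parasitemia final, 37 C/5% CO2; decreased signal taken as growth inhibition.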
AMA1-RON2 inh: AMA1-RON2 (P. falciparum) interaction inhibition. AlphaScreen AMA1-biotinylated RON2 peptide binding. Potency, µM (doses to about 58.2 µM), without a hit: top-dose activity change, negative = inhibition, actives largely listed as inhibitors. 360,000 compounds, 0.2% hits;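 note: potency is the fitted concentration of half-maximal effect; 0% = vehicle wells and -100% = peptide control; nearly all actives have a fitted effect of over 45% in size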
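AMA1 (3D7) with his tag at 25 nM final met compounds first, then biotinylated RON2 peptide at 25 nM; detection used donor plus acceptor beads, 10 µg/mL apiece, read by AlphaScreen after 30 min at room temperature.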
CHX counter-2: affects protein synthesis reporter in cycloheximide counter-screen. Cycloheximide counterscreen, protein synthesis reporter, Shiga toxin assay. Potency, µM (series often up to 38.3 µM), for the others: top-dose activity (activation), actives largely listed as activators. 510 compounds, 3% hits. shares compounds with Shiga inhibitor. AID 2318; calls by dose curve; note: potency is the fitted concentration of half-maximal effect; 0% is about no effect
* = called active by the depositor; ? = inconclusive; . = not tested or not shown; [ ] = another dose, or the depositor's remark. Unless noted, calls come from the whole dose curve; as a rule, active = well fitted curve in the direction sought with a large enough effect; inconclusive = small, poorly fitted or top-dose-only effect, or another doubt; inactive = no such curve, though single readings can be large; an effect the other way counts as inactive or inconclusive.

SMILES | Shiga inhibitor | HCV inh | Pf growth 96h | CHX counter-1 | Pf growth 48h | AMA1-RON2 inh | CHX counter-2
CCC(=O)N1CCc2cc(S(=O)(=O)NC(C(=O)N3CCN(c4ccc(F)cc4)CC3)C(C)C)ccc21 (stereo not drawn) | 17* | 4% | -2% | -3 | ? | -12% | -3%
O=C(CN1C(=O)CN=C(c2ccccc2)c2ccccc21)NCc1ccco1 | 44* | 15% | ? | 7 | 27% | -10% | -2%
COc1cccc(Nc2nc(NCCO)c3ccccc3n2)c1 | 50* | -11% | -11% | 10 | . | -18% | 1%
CCOc1ccc(Br)cc1C(=O)N/N=C/c1cccc(C)n1 | 24 | 14% | 5% | 1 | 8% | -1% | .
CC1CCC/C=C/C2CC(O)CC2C(O)/C=C/C(=O)O1 (stereo not drawn) | 41* | 0.71µM* | ? | 5 | . | 15% | -7%
COc1cccc(N2CCN(S(=O)(=O)c3ccc(-n4cnnn4)cc3)CC2)c1 | -6 | 8% | 48% | -2 | 14% | 2% | .
Cc1cc(NC(=O)c2cc(F)c(F)cc2Cl)no1 | 35* | 12% | -5% | -1 | 30% | 17% | 6%
CC(=O)c1ccc2noc(-c3ccc(F)cc3)c2c1 | 52* | ? | -10% | 13 | 4% | 30% | 2%
Cc1c(C(=O)Nc2ccc(-c3nnc4n3CCCCC4)cc2)oc2ccc(Br)cc12 | 14* | 11µM* | 11% | -4 | 25% | -10% | ?
O=C(NCC1CCOCC1)C1Cc2c(-c3ccccc3Oc3ccccc3)ccnc2O1 (stereo not drawn) | . | . | . | . | . | 23% | .
O=C(CC(c1ccccc1)c1cc(Cl)ccc1O)N1CCCC1 (stereo not drawn) | 57* | -20% | ? | 5 | ? | -21% | -2%
O=C1C(Cl)=C(Nc2ccccc2)C(=O)c2ccccc21 | 69* | ? | 8% | 9 | 23% | -4% | ?
Oc1cccc(-c2ccc3nccn3c2)c1 | . | . | . | . | . | -22% | .
O=C(NCCc1csc(-c2cccnc2)n1)c1ccc(Cl)cc1 | 21* | -15% | ? | -2 | -18% | 0% | ?
CC(=N[C@@H]1CCCC[C@H]1N=C(C)c1ccccc1O)c1ccccc1O | 8 | -2% | 65% | 7 | 24% | 51% | .
NS(=O)(=O)c1ccc(CCNC(=O)c2ccc(NC3=NC4CS(=O)(=O)CC4S3)cc2)cc1 (stereo not drawn) | 114* | 10% | 49% | -4 | 14% | 8% | -1%
O=C(Nc1ccccc1)c1ccccc1O | 59* | 10% | -14% | 18 | ? | 6% | 22µM*
CCC[n+]1c2ccccc2cc2ccccc21 | 8 | ? | ? | 0 | . | -3% | .
CC(=O)c1cccc(NC(=O)c2ccc(NC(=O)CCS(=O)(=O)c3cccs3)cc2)c1 | 33* | 23% | 258% | -6 | ? | 1% | 2%
CN(C)c1ccc(/C=C/C#N)cc1 | 31* | -11% | 10% | 9 | 6% | -3% | 5%
COCCCNC(=O)NC(=O)c1ccccc1 | 18* | 12% | 38% | 5 | 33% | -18% | 2%
Cc1ccc(NC(=S)c2nc3ccccc3s2)cc1 | 73* | -21% | 87% | 20 | 101% | 10µM* | 0.71µM*
COc1c(/C=N/NS(=O)(=O)c2ccc(C)cc2)c(CCN(C)C(C)=O)cc2c1OCO2 | 13 | -10% | 13% | -1 | 3% | -3% | .
CCC(CO)Oc1cc(NCc2cccc(C(F)(F)F)c2)c2ncn(C(C)C)c2c1 (stereo not drawn) | . | ? | . | . | . | 12% | .
Cc1nn(C(C)(C)C)c(C)c1/C=N/OC(=O)Nc1ccc(Cl)c(Cl)c1 | -18 | -27% | 116% | -4 | 39% | 0% | .
SMILES | Shiga inhibitor | HCV inh | Pf growth 96h | CHX counter-1 | Pf growth 48h | AMA1-RON2 inh | CHX counter-2
O=CNc1c(Cl)cc2c(c1Cl)Cc1cc([N+](=O)[O-])ccc1-2 | . | ? | . | . | . | 6% | .
O=C(NCc1ccccc1)C1CCCC1 | 21* | . | 7% | 6 | ? | . | 4%
Cn1nc(C2CC2)cc1NC(=O)C1(C)CCN1C(=O)Cc1ccc(-c2ccccc2)cc1 (stereo not drawn) | . | . | . | . | . | -13% | .
O=C(Nc1ccccc1)c1ccc[nH]1 | 40* | -2% | 65% | -2 | 28% | 8% | 4%
O=C(CCS(=O)(=O)c1cccs1)Nc1ccc(C(=O)NCc2cccs2)cc1 | 29* | ? | . | 7 | ? | 28% | -2%
Cc1ccc(Cl)cc1NC(=O)COC(=O)c1ccc(COc2ccc3c(C)cc(=O)oc3c2)cc1 | 39* | 11% | -1% | -1 | 21% | . | 2%
O=C1c2ccccc2C(=O)c2c1ccc1c(=O)n(C3CCCCC3)[nH]c21 | 27* | ? | -22% | 5 | ? | ? | -5%
COC(=O)C1=C[C@@H](C(=O)OC)C2C3=C(C(=O)[C@]2(CC(C)C)NC(=O)c2ccccc2)[C@H](C)n2c(=O)n(-c4ccccc4)c(=O)n2[C@@H]3C1 (stereo partly drawn) | -8 | . | . | -3 | . | . | .
COC(=O)c1ccc(COc2ccc(C3C4=C(CCCC4=O)Nc4onc(C)c43)cc2)cc1 (stereo not drawn) | 47* | ? | ? | 7 | ? | -4% | ?
COC(=O)[C@@]1(Cc2ccc(F)cc2)[C@H]2c3cc(C(=O)N4CCCC4)n(CCc4ccc(O)c(O)c4)c3C[C@H]2CN1C(=O)c1ccccc1 | 53* | -7%[8.37 µM] | 5.9µM* | 7 | ? | . | 1%
CCCCN1C(=O)C(O)(CC(=O)c2c(C)coc2C)c2ccccc21 (stereo not drawn) | -8 | 5% | -18% | 1 | ? | -8% | .
CSc1ncccc1C(=O)Nc1cc(Cl)ccc1N1CCOCC1 | . | ? | . | . | . | -8%[11.6 µM] | .
CCOc1ccccc1NC(=O)CCS(=O)(=O)c1cccs1 | 126* | -8% | 29% | -3 | 14% | -7% | -2%
CCN(CC)S(=O)(=O)N1CCC(C(=O)NCC2COc3ccccc3O2)CC1 (stereo not drawn) | 10 | ? | 476% | -1 | ? | 2% | .
COc1ccc(Cn2cccc(NC(=O)Nc3cccc(C#N)c3)c2=O)cc1 | -9 | ? | 52% | -3 | -8% | 6% | .
CC(C)c1ccccc1NC(=O)c1ccco1 | 58* | 8% | 6% | 2 | -10% | 4% | ?
Cc1ccc(Cc2c(-c3cccc(Br)c3)nc3c(C)cc(Br)cn23)cc1 | . | . | . | . | . | 7% | .
O=C(CSc1n[nH]c(-c2ccncc2)n1)Nc1ccc(Cl)c(C(=O)O)c1 | 1 | 3% | -25% | -1 | 7% | -3% | .
Cc1cccc2c1NC(=O)C2(O)N1CCCC(C)C1 (stereo not drawn) | . | 10% | -20% | -2 | ? | 6% | .
Cc1ccc(C(=O)O/N=C\c2ccc(N3CCCCC3)c([N+](=O)[O-])c2)cc1 | -16 | ? | 15% | -3 | -10% | ? | .
CC1(c2nnc(-c3cccc(Cl)c3)o2)CC(c2ccccc2F)=NO1 (stereo not drawn) | . | 8% | . | . | . | 31% | .
Cc1ccc(CN2CCN(C3CCC3)CC2CCO)cc1 (stereo not drawn) | . | 0% | ? | -2 | 4% | -4% | .
